Laboratory results as given in the supplement of paper PMC11732987, “Enantioselective OTUD7B fragment discovery through chemoproteomics screening and high-throughput optimisation” (Communications Chemistry, 2025).

Experiments:
Assay in all cases: log2 ratio of Biotin-Ahx-Ub-VS probe labelling (fragment/DMSO); higher = less target engagement (more negative = stronger competition), active = hit call of the paper (q ≤ 0.05, log2 ratio ≤ -1)
Conditions in all cases: compound concentration: 200 uM; treatment time: 3 h
[1] = molecular target: T1, USP42 (UniProt Q9H9J4)
T1 sequence (whole entry): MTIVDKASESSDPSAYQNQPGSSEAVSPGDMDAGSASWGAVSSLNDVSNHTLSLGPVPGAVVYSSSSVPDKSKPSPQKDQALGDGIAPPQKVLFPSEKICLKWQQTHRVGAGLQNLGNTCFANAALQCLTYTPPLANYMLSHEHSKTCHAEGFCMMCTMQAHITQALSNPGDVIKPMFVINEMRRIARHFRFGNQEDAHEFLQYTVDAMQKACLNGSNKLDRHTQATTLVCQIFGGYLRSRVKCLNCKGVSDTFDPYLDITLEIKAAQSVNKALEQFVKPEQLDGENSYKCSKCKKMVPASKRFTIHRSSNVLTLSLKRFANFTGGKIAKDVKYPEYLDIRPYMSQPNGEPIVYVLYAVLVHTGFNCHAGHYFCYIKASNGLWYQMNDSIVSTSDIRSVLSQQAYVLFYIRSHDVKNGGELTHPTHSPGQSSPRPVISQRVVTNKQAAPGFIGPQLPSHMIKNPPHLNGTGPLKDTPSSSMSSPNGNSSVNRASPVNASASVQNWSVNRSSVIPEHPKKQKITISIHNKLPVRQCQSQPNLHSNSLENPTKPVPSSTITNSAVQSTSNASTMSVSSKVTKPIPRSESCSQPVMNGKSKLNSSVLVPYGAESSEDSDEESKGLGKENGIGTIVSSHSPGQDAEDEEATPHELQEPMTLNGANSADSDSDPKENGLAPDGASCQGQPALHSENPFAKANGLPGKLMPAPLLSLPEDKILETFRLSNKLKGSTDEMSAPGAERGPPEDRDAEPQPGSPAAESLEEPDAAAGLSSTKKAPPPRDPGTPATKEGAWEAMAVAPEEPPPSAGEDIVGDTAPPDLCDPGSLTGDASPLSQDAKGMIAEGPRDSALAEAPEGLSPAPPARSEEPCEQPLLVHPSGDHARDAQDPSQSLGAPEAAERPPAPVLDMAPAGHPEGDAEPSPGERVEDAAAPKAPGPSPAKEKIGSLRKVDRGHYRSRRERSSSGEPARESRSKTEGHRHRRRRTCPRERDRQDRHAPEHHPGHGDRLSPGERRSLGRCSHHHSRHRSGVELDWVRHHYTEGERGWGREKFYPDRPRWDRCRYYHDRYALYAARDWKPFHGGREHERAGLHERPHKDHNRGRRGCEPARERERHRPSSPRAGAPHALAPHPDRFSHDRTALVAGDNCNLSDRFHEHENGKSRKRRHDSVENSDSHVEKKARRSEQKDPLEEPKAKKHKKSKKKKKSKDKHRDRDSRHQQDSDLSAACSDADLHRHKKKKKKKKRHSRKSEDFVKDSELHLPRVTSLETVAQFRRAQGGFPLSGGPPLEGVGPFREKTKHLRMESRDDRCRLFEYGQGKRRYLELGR
In short: (§1)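 Average log2 ratios of fragment over vehicle were obtained by unpaired t-test from global-median-normalised Spectronaut label-free quantities. Proteins with ≥2 unique peptides were included. HEK293T lysate (495 µg per sample) was treated in triplicate with fragment at 200 µM or vehicle for 3 h, then with Biotin-Ahx-Ub-VS at 0.5 µM final for 1 h, and labelled DUBs were NeutrAvidin-enriched and run by diaPASEF LC-MS/MS.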

[2] = molecular target: USP46 (UniProt P62068)
Sequence of USP46 (P62068 whole entry): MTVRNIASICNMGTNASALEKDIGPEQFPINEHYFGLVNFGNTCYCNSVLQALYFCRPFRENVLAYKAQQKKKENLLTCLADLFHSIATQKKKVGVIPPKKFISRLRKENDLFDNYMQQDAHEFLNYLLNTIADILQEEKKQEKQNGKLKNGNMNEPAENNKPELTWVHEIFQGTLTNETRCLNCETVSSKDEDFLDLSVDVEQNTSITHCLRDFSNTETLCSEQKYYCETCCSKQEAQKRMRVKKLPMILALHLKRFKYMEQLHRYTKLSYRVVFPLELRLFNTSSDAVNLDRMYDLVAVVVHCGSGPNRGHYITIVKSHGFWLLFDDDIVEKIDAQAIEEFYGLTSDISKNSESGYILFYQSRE
In short: as §1

[3] = molecular target: T2, USP47 (UniProt Q96K76)
T2 sequence (whole entry): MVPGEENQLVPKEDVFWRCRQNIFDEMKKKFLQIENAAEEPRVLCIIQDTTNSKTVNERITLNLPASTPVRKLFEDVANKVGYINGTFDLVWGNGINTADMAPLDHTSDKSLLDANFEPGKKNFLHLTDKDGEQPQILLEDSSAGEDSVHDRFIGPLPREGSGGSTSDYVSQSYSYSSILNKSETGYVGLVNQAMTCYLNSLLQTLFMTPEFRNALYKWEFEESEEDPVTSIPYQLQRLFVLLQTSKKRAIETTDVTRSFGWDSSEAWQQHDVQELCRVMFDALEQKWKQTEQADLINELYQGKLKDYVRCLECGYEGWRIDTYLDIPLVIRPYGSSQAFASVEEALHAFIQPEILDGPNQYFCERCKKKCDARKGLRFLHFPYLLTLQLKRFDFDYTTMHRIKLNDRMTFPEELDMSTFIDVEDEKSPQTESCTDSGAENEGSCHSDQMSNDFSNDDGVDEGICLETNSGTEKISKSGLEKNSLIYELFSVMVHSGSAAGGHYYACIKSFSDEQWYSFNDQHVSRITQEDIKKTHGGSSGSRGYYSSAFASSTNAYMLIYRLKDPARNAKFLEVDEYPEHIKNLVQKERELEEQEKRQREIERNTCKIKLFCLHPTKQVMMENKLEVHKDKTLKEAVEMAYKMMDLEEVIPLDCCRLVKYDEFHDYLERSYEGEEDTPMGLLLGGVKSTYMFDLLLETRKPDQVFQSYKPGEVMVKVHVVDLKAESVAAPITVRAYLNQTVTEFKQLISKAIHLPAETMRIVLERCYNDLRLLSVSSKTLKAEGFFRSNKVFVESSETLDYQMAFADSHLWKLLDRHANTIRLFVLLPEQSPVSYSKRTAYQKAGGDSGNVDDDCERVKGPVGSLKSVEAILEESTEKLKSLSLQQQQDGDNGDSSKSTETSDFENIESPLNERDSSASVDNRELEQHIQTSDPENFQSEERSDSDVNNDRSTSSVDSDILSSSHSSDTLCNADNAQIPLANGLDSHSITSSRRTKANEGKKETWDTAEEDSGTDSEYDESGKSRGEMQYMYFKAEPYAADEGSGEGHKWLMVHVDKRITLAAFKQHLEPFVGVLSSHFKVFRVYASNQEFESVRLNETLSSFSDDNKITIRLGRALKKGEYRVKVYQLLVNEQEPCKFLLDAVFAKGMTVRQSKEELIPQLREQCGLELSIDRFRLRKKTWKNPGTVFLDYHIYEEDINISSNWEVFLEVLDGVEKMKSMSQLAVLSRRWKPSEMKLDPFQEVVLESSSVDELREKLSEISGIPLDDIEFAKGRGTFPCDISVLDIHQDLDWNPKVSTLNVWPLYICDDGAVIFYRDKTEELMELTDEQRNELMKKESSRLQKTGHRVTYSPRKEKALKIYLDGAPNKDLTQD
In short: as §1

[4] = molecular target: T3, USP48 (UniProt Q86UV5)
T3 sequence (whole entry): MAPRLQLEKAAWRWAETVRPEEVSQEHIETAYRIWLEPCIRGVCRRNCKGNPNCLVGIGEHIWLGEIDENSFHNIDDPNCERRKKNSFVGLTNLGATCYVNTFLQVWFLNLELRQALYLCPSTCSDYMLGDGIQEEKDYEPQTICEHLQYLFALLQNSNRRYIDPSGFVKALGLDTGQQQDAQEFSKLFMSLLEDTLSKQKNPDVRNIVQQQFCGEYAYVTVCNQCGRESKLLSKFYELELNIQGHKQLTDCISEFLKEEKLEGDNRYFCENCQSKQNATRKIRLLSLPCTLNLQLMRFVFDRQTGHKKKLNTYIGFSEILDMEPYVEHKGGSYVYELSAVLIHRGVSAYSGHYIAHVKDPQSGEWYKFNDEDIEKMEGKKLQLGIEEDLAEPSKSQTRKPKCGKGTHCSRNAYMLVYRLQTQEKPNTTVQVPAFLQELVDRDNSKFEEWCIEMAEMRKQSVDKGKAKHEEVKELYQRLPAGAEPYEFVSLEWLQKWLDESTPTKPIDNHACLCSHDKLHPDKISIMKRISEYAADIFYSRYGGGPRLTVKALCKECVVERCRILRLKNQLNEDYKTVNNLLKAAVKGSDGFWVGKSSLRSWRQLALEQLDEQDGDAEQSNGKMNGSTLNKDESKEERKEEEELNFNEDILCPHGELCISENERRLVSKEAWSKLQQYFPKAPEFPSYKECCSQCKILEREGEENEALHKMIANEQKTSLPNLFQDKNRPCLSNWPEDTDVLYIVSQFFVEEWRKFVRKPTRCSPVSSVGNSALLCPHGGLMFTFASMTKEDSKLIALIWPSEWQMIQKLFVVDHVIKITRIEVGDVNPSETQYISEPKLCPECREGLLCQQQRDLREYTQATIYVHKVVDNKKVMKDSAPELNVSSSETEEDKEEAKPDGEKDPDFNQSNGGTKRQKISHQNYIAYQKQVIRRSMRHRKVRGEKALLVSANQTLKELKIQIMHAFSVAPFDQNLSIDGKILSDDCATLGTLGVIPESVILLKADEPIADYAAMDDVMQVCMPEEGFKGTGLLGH
In short: as §1

[5] = molecular target: T4, USP5 (UniProt P45974)
T4 sequence (whole entry): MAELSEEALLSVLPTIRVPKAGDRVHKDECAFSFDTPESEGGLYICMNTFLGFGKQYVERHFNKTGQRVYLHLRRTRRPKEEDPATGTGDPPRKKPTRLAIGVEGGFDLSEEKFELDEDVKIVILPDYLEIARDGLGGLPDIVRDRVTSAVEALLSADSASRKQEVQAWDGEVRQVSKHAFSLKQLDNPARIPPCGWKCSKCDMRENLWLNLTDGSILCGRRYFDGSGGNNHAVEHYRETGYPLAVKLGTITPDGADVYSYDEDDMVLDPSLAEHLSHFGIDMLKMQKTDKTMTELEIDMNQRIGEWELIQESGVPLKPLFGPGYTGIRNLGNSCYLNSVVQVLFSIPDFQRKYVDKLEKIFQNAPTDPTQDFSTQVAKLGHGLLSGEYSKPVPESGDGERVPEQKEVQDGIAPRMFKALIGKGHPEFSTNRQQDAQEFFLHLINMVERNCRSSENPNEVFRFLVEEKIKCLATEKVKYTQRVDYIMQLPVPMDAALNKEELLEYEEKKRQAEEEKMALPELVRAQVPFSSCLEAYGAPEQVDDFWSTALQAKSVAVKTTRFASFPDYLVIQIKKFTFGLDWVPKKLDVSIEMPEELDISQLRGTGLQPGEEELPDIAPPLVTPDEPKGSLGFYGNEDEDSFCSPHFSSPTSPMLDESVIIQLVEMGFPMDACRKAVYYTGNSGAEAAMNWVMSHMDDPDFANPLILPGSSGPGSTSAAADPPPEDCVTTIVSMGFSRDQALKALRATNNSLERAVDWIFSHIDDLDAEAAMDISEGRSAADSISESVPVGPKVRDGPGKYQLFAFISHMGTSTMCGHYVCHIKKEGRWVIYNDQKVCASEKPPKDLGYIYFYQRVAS
In short: as §1

[6] = molecular target: USP54 (UniProt Q70EL1)
Sequence of USP54 (Q70EL1 whole entry): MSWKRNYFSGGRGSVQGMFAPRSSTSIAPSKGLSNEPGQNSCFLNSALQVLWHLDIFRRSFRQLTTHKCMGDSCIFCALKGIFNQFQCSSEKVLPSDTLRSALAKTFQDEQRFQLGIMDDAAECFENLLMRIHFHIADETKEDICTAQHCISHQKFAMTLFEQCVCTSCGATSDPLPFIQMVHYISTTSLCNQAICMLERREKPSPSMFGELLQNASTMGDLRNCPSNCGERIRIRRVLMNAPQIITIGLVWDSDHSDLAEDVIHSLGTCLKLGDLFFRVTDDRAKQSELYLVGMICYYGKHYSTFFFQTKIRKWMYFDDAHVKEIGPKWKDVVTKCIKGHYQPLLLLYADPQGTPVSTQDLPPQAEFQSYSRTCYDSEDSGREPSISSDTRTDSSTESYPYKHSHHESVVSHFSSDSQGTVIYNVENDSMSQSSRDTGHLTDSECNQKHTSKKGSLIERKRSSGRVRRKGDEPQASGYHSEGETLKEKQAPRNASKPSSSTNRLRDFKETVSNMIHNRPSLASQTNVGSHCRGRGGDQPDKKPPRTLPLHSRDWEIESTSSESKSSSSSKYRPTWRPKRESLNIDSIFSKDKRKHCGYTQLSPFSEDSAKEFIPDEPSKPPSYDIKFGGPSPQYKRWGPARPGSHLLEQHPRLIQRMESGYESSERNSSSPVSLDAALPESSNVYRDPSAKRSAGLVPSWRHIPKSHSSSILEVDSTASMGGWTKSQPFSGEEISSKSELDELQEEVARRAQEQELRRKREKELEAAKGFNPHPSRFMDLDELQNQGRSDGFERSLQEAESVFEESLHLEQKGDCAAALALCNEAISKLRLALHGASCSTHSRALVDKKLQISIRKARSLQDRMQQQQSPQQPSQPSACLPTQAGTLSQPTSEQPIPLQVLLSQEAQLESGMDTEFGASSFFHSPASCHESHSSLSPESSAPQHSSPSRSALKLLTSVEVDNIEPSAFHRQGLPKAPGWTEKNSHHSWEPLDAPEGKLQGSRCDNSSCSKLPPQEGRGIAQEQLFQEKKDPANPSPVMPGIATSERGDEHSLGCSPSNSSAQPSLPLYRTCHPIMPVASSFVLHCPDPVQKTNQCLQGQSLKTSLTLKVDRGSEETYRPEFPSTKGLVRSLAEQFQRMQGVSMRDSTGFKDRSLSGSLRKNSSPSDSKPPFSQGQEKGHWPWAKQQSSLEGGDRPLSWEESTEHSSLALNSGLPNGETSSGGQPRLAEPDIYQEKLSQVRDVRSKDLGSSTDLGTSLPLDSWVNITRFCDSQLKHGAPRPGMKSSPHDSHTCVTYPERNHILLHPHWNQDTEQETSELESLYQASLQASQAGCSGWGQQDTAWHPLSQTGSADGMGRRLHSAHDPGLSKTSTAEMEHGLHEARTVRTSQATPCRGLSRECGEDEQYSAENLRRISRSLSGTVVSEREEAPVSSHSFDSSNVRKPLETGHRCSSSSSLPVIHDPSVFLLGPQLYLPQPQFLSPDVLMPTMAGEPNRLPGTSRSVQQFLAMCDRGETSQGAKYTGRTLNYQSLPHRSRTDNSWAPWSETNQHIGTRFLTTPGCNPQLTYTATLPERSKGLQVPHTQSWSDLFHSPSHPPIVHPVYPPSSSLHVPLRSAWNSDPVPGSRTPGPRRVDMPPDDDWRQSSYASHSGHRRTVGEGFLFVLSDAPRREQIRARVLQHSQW
In short: as §1

[7] = molecular target: USP7 (UniProt Q93009)
In short: as §1

[8] = molecular target: T5, USP8 (UniProt P40818)
T5 sequence (whole entry): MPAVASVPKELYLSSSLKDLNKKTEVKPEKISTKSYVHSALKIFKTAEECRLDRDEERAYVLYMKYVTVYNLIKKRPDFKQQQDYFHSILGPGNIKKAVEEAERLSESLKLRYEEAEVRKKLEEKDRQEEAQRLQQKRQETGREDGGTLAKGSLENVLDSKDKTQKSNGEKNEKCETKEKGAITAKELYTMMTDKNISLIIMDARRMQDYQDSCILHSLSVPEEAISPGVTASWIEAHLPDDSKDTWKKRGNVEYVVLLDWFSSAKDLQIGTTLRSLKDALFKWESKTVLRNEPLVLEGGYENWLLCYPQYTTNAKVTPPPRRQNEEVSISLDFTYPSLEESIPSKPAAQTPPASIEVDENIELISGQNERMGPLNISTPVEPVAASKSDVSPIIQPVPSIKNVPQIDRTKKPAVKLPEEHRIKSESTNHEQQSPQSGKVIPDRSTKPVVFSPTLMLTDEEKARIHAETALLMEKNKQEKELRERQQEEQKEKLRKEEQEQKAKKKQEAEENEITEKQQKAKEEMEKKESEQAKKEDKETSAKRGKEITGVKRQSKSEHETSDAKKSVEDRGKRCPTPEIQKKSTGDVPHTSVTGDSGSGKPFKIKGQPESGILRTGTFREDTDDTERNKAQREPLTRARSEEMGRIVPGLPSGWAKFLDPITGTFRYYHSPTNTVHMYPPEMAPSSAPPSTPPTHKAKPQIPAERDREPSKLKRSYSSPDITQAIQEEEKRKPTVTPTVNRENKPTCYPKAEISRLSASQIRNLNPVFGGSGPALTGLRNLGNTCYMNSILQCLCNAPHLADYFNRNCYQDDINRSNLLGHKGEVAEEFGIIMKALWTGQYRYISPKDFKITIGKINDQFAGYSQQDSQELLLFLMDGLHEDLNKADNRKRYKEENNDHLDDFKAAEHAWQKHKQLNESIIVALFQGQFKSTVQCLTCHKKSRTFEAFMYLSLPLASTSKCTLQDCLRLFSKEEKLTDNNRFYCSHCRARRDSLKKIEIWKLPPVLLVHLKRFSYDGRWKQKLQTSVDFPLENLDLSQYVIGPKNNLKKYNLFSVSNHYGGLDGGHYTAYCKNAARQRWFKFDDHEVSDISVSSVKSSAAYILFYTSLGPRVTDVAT
In short: as §1

[9] = molecular target: USP9X (UniProt Q93008)
Sequence of USP9X (Q93008 whole entry): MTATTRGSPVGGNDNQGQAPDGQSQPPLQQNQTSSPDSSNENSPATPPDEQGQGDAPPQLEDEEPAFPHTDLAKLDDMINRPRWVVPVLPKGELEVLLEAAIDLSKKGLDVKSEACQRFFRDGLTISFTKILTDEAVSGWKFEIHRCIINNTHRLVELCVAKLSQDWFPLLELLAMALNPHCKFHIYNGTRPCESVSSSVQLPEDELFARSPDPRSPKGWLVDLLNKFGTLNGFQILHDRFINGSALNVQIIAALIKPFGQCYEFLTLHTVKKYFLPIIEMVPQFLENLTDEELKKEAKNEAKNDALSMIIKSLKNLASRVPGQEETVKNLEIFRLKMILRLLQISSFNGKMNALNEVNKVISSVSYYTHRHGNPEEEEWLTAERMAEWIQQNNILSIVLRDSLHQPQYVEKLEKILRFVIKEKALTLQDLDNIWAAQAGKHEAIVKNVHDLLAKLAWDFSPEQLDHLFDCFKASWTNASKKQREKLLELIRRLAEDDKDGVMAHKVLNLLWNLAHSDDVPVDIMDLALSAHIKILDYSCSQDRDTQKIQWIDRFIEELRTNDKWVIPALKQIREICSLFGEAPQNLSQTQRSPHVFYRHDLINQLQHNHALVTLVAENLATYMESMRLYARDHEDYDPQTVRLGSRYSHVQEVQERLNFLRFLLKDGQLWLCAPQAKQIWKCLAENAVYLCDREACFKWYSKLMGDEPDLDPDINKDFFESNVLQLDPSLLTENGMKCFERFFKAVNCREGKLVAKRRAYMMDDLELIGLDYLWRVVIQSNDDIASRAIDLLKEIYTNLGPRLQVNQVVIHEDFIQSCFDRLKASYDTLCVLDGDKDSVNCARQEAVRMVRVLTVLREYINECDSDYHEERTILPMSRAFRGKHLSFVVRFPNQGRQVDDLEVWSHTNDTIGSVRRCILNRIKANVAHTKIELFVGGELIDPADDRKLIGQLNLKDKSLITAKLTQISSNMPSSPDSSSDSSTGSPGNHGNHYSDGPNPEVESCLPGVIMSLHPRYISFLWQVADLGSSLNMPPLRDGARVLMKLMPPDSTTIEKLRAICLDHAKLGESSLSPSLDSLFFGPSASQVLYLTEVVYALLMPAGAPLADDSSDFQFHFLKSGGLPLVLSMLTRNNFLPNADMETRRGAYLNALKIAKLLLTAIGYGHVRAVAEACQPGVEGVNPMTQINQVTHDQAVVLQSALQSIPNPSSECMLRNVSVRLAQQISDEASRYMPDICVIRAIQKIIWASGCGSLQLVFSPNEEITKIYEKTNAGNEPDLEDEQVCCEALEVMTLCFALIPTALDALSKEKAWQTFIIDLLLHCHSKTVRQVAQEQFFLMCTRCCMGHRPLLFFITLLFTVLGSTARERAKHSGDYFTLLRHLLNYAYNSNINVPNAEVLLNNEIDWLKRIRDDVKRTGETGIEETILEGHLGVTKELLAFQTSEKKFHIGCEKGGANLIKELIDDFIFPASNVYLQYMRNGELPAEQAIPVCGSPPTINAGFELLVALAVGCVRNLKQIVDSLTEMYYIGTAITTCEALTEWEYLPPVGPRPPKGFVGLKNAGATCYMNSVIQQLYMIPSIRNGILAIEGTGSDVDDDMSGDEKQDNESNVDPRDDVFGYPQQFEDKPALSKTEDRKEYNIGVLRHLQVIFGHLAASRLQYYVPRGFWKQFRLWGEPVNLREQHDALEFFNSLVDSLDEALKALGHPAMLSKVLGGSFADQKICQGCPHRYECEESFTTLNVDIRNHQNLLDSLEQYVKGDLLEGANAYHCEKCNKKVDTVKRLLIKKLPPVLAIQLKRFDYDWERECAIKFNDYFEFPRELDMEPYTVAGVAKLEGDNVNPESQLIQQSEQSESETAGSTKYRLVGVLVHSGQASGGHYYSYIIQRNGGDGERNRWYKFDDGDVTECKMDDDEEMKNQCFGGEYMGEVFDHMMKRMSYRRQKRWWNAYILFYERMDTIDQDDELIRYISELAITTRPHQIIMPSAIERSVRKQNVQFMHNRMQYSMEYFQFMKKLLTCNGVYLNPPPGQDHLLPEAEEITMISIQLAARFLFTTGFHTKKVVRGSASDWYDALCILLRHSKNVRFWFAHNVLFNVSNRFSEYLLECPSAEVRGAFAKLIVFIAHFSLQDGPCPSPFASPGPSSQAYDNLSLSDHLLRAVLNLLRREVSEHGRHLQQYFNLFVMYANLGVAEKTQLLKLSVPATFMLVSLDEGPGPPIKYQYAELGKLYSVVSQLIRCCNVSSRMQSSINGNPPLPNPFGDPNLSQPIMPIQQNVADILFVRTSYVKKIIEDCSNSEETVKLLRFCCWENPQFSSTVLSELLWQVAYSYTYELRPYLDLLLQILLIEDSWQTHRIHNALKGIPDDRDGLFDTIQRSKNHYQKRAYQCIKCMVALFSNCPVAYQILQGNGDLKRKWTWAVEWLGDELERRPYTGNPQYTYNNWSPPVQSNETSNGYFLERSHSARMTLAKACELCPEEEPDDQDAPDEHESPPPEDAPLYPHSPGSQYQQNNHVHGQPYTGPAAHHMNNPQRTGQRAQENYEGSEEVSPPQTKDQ
In short: as §1

[10] = molecular target: UniProt O00487
Sequence of UniProt O00487 (O00487 whole entry): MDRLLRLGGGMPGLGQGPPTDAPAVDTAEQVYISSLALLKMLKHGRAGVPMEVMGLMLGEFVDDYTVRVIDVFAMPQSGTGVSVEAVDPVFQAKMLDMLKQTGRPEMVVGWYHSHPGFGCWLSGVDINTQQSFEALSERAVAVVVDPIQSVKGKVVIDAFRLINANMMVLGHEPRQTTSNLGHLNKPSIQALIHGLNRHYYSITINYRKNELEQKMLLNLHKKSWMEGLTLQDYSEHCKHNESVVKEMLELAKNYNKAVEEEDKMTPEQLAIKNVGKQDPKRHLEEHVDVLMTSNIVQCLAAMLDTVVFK
In short: as §1

Measured: log2 ratio of Biotin-Ahx-Ub-VS probe labelling

Cc1ccc(CC(NC(=O)CCl)c2ccccn2)cc1.Cl (stereo not given)
inactive: [1] -0.109 | [2] 0.168 | [3] 0.0361 | [4] 0.0528 | [5] -0.125 | [6] 0.195 | [7] -0.0773 | [8] 0.0199 | [9] 0.139 | [10] 0.244
